Screening data from PubChem BioAssay.
TRPV1 potentiator: human TRPV1 potentiation; TRPV1-expressing cells, Fluo-8 calcium influx, capsaicin EC20 potentiation; hit rate 0.02% among 320,000; Q8NER1; potentiation, % at 8.33 µM; AID 540277; in the data active means potentiation above about 80%; inconclusive means between about 30% and that limit; further: 0% is about no effect
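Fluo-8 calcium influx in TRPV1-expressing cells, kinetic read (ex 480/em 520 nm). Compound added and read 3 min for agonist activity, followed by capsaicin at EC20 final and 2 min further read for enhancement.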
p53 reactivation: mutant p53 re-activation in reporter cells; H1299 p53-A138V BP100-luciferase reporter, luminescence, 24 h; Potency, µM (top dose mostly 92.2 µM), for inactives: at the highest dose activity change, positive = activation, hits mostly activators; hit rate 0.063% among 320,000; active means well fitted activation curve with a large enough effect; inconclusive means small, poorly fitted or top-dose-only effect; inactive means no such curve, though single readings can be large or run the other way; further: potency means the concentration at half of the fitted maximal effect; % of control where 0% means no effect; nearly all actives have a fitted effect of over 45% in size
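p53-null H1299 cells stably carrying temperature-sensitive p53-A138V and a BP100-luciferase reporter were pinned with compounds (4-point, 1:5 series) and held 24 hrs at 37 deg C. Luminescence was read 10 min after detection reagent.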
KCNH2 3.1 block: inhibitors of human KCNH2 3.1 potassium channel isoform; U2OS KCNH2 3.1, thallium flux FluxOr; active compounds read low; activity change, % (tested at about 1.8 µM); hit rate 0.95% among 340,000;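 active means maximum activity change below -70%; inconclusive means maximum activity change from -70% to -50%; inactive means maximum activity change above -50%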;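 further: thallium influx rate constant from kinetic fluorescence after stimulation buffer; on the % scale 0 is the no-effect control and ±100 the full control effect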
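FluxOr-based Tl+ influx in U2OS cells transduced with KCNH2 3.1 virus; rate constants normalized to DMSO controls.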
ClpP mod: qHTS Assay for Activators of ClpP | ATP-dependent Clp protease proteolytic subunit (Bacillus subtilis (strain 168)), P80244 | purified B. subtilis ClpP, FRET peptide cleavage, 20 min | Potency, µM (series often up to 57.5 µM), without a hit: top-dose activity change, negative = active | hit rate 1.9% among 340,000 | AID 651965, 2013; active means well fitted falling curve with a large enough effect; inconclusive means small, poorly fitted or top-dose-only effect; inactive means no such curve, though single readings can be large or run the other way; further: potency means the concentration at half of the fitted maximal effect; the source files actives as falling curves though it sought activators and does not explain the sign; nearly all actives have a fitted effect of over 65% in size
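ClpP 10 microg/mL final, pH 8 Tris/KCl buffer with BSA, glycerol, Tween-20; compound pinned in; FRET-FV substrate; RT 20 min; Ex320/Em430; ΔFRET vs ADEP 5.8 microM, DMSO, no enzyme.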
hERG WT inh: blocks the wildtype human KCNH2 potassium channel. Q12809. U2OS, BacMam KCNH2, thallium flux FluxOr; active compounds read low. activity change, % at 1.84 µM. hit rate 0.37% among 340,000;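 active means maximum activity change below -70%; inconclusive means maximum activity change between -70% and -50%; inactive means maximum activity change above -50%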; further: on the % scale 0 is the no-effect control and ±100 the full control effect
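U2OS cells transduced with wild-type KCNH2 virus are loaded with FluxOr dye for 45 min, and thallium flux is measured in kinetic reads before and after stimulation buffer. Rate constants are normalized to DMSO controls.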
TRPV1 ag: agonists of human vanilloid receptor 1 (TRPV1). Q8NER1. TRPV1-expressing cells, Fluo-8 calcium influx, agonist mode. activation, % at 8.33 µM. hit rate 0.19% among 320,000; in the data active means activation above about 80%; inconclusive means between about 30% and that limit; further: 0% is about no effect
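Fluo-8 calcium influx in TRPV1-expressing cells, kinetic read (ex 480/em 520 nm). Compound added and read 3 min for agonist activity, followed by capsaicin at EC20 final and 2 min further read for enhancement.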
* = called active by the depositor. An excerpt weighted towards active compounds, which were near 2.6% of everything screened.

Results for Cc1ccc(-n2ncc3c(SCc4ccccc4)ncnc32)cc1 ?
TRPV1 potentiator: 25.7; p53 reactivation: inconclusive; KCNH2 3.1 block: 2.0; ClpP mod: 22.4µM*; hERG WT inh: 3.7; TRPV1 ag: -1.7

How did CCCCNC(=O)CCC(=O)Nc1ccc2nc(N3CCC(C)CC3)cc(C)c2c1 do in these assays?
TRPV1 potentiator: 2.4; p53 reactivation: 16.1%; KCNH2 3.1 block: -27.5; ClpP mod: 4.1%; hERG WT inh: -0.9; TRPV1 ag: -2.3

Results for FC(F)(F)c1cc(-c2cccs2)nc(-n2cc(Cl)cn2)n1 ?
TRPV1 potentiator: -16.2; p53 reactivation: -2.4%; KCNH2 3.1 block: -21.1; ClpP mod: 31.6µM*; hERG WT inh: 1.7; TRPV1 ag: 25.3

How did O=S(=O)(NCCc1ccccc1)c1cccs1 do in these assays?
TRPV1 potentiator: 3.7; p53 reactivation: 25.0%; KCNH2 3.1 block: 8.3; hERG WT inh: -11.6; TRPV1 ag: 1.8

Results for COc1ccc(C(=O)C[n+]2cc(Br)cc(Br)c2)cc1 ?
ClpP mod: -0.6%

What do the screens show for `COc1ccccc1NC(=O)C(C)OC(=O)CSCC(=O)Nc1ccc(C)cc1C` (stereo not drawn)?
TRPV1 potentiator: -1.0; p53 reactivation: -1.2%; KCNH2 3.1 block: -73.6*; ClpP mod: -0.3%; hERG WT inh: -8.2; TRPV1 ag: 0.0

How did COc1ccc(/C=C2/CCC(CN3CCOCC3)C2=O)cc1 (stereo not drawn) do in these assays?
ClpP mod: -1.5%; hERG WT inh: -1.3

What do the screens show for `CCOc1ccc(C(=O)Nc2ccc(-c3nc4cc(C)ccc4o3)cc2)cc1`?
ClpP mod: -26.7%

What do the screens show for `Cc1cccc(-n2cnc(C(=O)O)c2)n1`?
TRPV1 potentiator: -0.8; p53 reactivation: -4.1%; KCNH2 3.1 block: 3.7; hERG WT inh: -3.9; TRPV1 ag: 1.1

What do the screens show for `O=c1c(Cc2c(F)cccc2Cl)c(O)ccn1CCc1ccccn1`?
TRPV1 potentiator: 14.2; p53 reactivation: 7.1%; KCNH2 3.1 block: -92.4*; ClpP mod: -3.1%; hERG WT inh: -4.4; TRPV1 ag: 1.1

How did CCc1ccc(-n2c(=O)c3c4c(sc3n(CC(=O)NCCCOC)c2=O)CCC4)cc1 do in these assays?
ClpP mod: 0.1%

Results for Cc1cccc(OCC(=O)Nc2ccc3c(c2)nc(CN2CCCCC2)n3C)c1 ?
TRPV1 potentiator: 3.9; p53 reactivation: 1.3%; KCNH2 3.1 block: -14.9; ClpP mod: -9.5%; hERG WT inh: 15.3; TRPV1 ag: 0.4

How did O=C(NCc1ccc(Cl)cc1)c1cc2ccccc2oc1=O do in these assays?
TRPV1 potentiator: -5.7; p53 reactivation: inconclusive; KCNH2 3.1 block: 2.6; ClpP mod: 20µM*; hERG WT inh: 2.5; TRPV1 ag: -2.4

What do the screens show for `CCOc1ccc(CN2CCC(Cc3ccccc3)CC2)cc1`?
TRPV1 potentiator: 0.5; p53 reactivation: -1.9%; KCNH2 3.1 block: -91.9*; ClpP mod: 1.7%; hERG WT inh: -84.9*; TRPV1 ag: 4.7

Results for CCOC(=O)c1sc2nc(N3CCOCC3)c3c(c2c1N)CC(C(C)C)OC3 (stereo not drawn) ?
TRPV1 potentiator: 6.9; p53 reactivation: 2.5%; KCNH2 3.1 block: -7.5; ClpP mod: -37.3%; hERG WT inh: -1.8; TRPV1 ag: 1.8

Results for O=C(CN1CCN(S(=O)(=O)c2ccc(Cl)cc2)CC1)Nc1ccc(F)cc1F ?
TRPV1 potentiator: -16.5; p53 reactivation: inconclusive; KCNH2 3.1 block: inconclusive; ClpP mod: 1.2%; hERG WT inh: -6.0; TRPV1 ag: 8.2

What do the screens show for `O=C(COC(=O)c1cccc(-n2cnnn2)c1)c1ccc(F)cc1`?
TRPV1 potentiator: -4.7; p53 reactivation: 14.4%; KCNH2 3.1 block: -5.1; ClpP mod: 1.6%; hERG WT inh: -4.1; TRPV1 ag: 1.0

How did Cc1ccc(S(=O)(=O)N2CC3C(=O)C[C@@H](c4ccccc4)N(S(=O)(=O)c4cccc(Cl)c4)C3CC2c2ccccc2)cc1 (stereo partly drawn) do in these assays?
ClpP mod: 0.8%
